These results are taken from PubChem BioAssay (EPA / NIEHS).

Inconclusive results are not listed. The source made the active and inactive calls. How the source made its calls, unless noted: active means hit-call score of the fitted dose curve at least 0.9, where 1 is the maximum; inactive means score below 0.9.

Assay [1] has as its system IYD (gene 389434). The experiment in a line: CCTE_GLTED_hIYD: CCTE's human Iodotyrosine Deiodinase (xIYD) Inhibition Assay, Great Lakes Toxicology and Ecology Division (GLTED) Lab (AID 2284317; active means hit-call score of the fitted dose curve at least 0.9, where 1 is the maximum;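 further: cell-free human IYD enzyme made in baculovirus insect cells; iodide freed from monoiodotyrosine measured by cerium arsenite color change at 420 nm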). Summed up:
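Absorbance change at 420 nm from the iodide-catalysed cerium-arsenic reaction reports free iodide released by human IYD from monoiodotyrosine. Enzyme, substrate and chemical are incubated 3 h; loss of signal is fitted relative to DMSO baseline.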

Assay [2] is described as follows: CCTE_Deisenroth_5AR_NBTE_acceptor: CCTE's 5alpha-reductase NanoBRET Target Engagement Assay - Autofluorescence Screen, Deisenroth Lab (AID 2284321).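 Further: compound fluorescence in the acceptor channel under 460 nm excitation flags autofluorescence artifacts.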 The conditions noted are these: actives raise or lower the signal. The essentials:
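Autofluorescence counter-screen: chemicals at an assumed nominal 100 uM in DMSO were scanned in three independent runs with 460 nm excitation. Gain or loss of acceptor signal was fitted bidirectionally against DMSO.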
For orientation: BRET reads energy transfer from a luciferase to a nearby fluorophore.

Assay [3] deals with SRD5A2 (gene 6716). Kind of assay: CCTE_Deisenroth_5AR_NBTE_ratio: CCTE's 5alpha-reductase NanoBRET Target Engagement Assay - Ratio, Deisenroth Lab (AID 2284322). The conditions noted are these: actives raise or lower the signal. The essentials: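 HEK293T transiently expressing SRD5A2-NanoLuc; cells exposed to chemical (8-point, 10 nM - 29.9 uM) for 5 h total, testosterone tracer added for final 2 h. NanoBRET acceptor/donor ratio (650/460 nm), bidirectional fit vs DMSO.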

Assay [4] deals with TTR (gene 7276). Kind of assay: CCTE_GLTED_hTTR_0.125uM: CCTE's human Transthyretin (hTTR) Inhibition Assay, with 0.125uM TTR, Great Lakes Toxicology and Ecology Division (GLTED) Lab (AID 2284431).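 Further: hits lower the fluorescence signal relative to DMSO baseline.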 The essentials: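 Cell-free displacement of ANSA probe from 0.125uM TTR after 2 h incubation with chemical. Fluorescence read at 380 nm excitation/475 nm emission; loss of signal relative to DMSO indicates T4-site displacement.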

The subject of assay [5] is SERPINA7 (gene 6906). The experiment in a line: CCTE_GLTED_hTBG: CCTE's human Thyroxine-binding Globulin (TBG) Inhibition Assay, Great Lakes Toxicology and Ecology Division (GLTED) Lab (AID 2284343; active means hit-call score of the fitted dose curve at least 0.9, where 1 is the maximum;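 further: active chemicals lower fluorescence versus DMSO baseline by displacing probe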). Summed up:
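hTBG + test chem, 2 h; ANSA probe displacement; fluorescence readout ex380/em475; DMSO = neg ctrl/baseline; cell-free.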

The nature of assay [6]: CCTE_Padilla_ZF_Score.General: CCTE's 144 Hour Post-fertilization zebrafish Assay Score for General Malformation, Padilla Lab (AID 2284411). The essentials:
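Wild-type zebrafish embryos were plated singly at 6-8 hpf in 10% Hanks' and exposed in sealed wells at 26C until rinsed on 5 dpf. At 6 dpf two blinded assessors scored mortality, hatching and malformations by stereomicroscopy; gain-of-signal versus DMSO.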

The nature of assay [7]: IUF_NPC2-5_cytotoxicity_120hr: Cytotoxicity Assessment at 120 hours in the Leibniz Research Institute for Environmental Medicine (IUF) Neural Progenitor Cell Migration and Differentiation Assay (NPC2-5) (AID 2284307; active means hit-call score of the fitted dose curve at least 0.9, where 1 is the maximum). Summed up:
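Human fetal (GW 16-19) neural progenitor spheres (0.3 mm) plated on poly-D-lysine/laminin in N2 differentiation medium, exposed 120 h with half-medium renewal at day 3; 7 concentrations plus solvent control, DMSO ≤0.1%. LDH release in supernatant read by resorufin fluorescence.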

Assay [8] can be described thus: IUF_NPC2-5_cell_number_120hr: Cell Number Assessment at 120 hours in the Leibniz Research Institute for Environmental Medicine (IUF) Neural Progenitor Cell Migration and Differentiation Assay (NPC2-5) (AID 2284308).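 Further: count of Hoechst-stained nuclei in migration zone around plated human neural progenitor spheres.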 The essentials:
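Human fetal neural progenitor spheres (0.3 mm) plated on poly-D-lysine/laminin in N2 differentiation medium, exposed five days across 7 concentrations with half-medium refresh at day 3. Hoechst-positive nuclei counted in migration area at 120 h, relative to DMSO.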

Assay [9] in a line: IUF_NPC2-5_viability_120hr: Viability Assessment at 120 hours in the Leibniz Research Institute for Environmental Medicine (IUF) Neural Progenitor Cell Migration and Differentiation Assay (NPC2-5) (AID 2284312). The essentials: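 Human fetal (GW 16-19) neural progenitor spheres of 0.3 mm were plated on poly-D-lysine/laminin in N2 differentiation medium and exposed from day 0 for 120 h, with half-medium refresh at day 3. Viability was read as alamar blue resazurin-to-resorufin fluorescence against DMSO.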

Assay [10] is described as follows: CCTE_Mundy_HCI_iCellGluta_NOG_NeuriteLength: CCTE's Neurite Outgrowth Assay in iCellGluta cells for Neurite Length, Mundy Lab (AID 2284318; active means hit-call score of the fitted dose curve at least 0.9, where 1 is the maximum). Summed up:
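Automated high-content imaging of betaIII-tubulin (Alexa Fluor-488) and Hoechst-stained cells gave neurite length, normalized to the DMSO baseline.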

Assay [11] in a line: IUF_NPC1_cytotoxicity_72hr: Cytotoxicity Assessment at 72 hours in the Leibniz Research Institute for Environmental Medicine (IUF) Neural Progenitor Cell Proliferation Assay (NPC1) (AID 2284332; active means hit-call score of the fitted dose curve at least 0.9, where 1 is the maximum;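 further: rising LDH signal means more cytotoxicity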). The essentials: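 Spheres of primary human neural progenitors are plated one per well on day 0 in growth-factor medium and dosed at once. After three days at 37C, supernatant LDH is measured fluorimetrically via resazurin reduction.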

A short description of assay [12]: CCTE_Mundy_HCI_iCellGluta_NOG_NeuronCount: CCTE's Neurite Outgrowth Assay in iCellGluta cells for Neuron Count, Mundy Lab (AID 2284340; active means hit-call score of the fitted dose curve at least 0.9, where 1 is the maximum;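 further: cells fixed about 48 h after compound addition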). Summed up:
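Neuron count read by automated high-content imaging of Hoechst 33342 and betaIII-tubulin/Alexa Fluor-488 labelling in human iPSC glutamatergic neurons. Activity fitted relative to DMSO.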

Assay [13] in a line: CCTE_Mundy_HCI_iCellGluta_NOG_NeuriteCount: CCTE's Neurite Outgrowth Assay in iCellGluta cells for Neurite Count, Mundy Lab (AID 2284342; active means hit-call score of the fitted dose curve at least 0.9, where 1 is the maximum;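 further: chemical exposure about 48 hours starting 2 hours after plating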).
A short description of assay [14]: CCTE_Deisenroth_H295R-HTRF_384WELL_ESTRADIOL: CCTE's H295R-HTRF Assay Evaluation of Estradiol Concentration, Deisenroth Lab (AID 2284361). The conditions noted are these: actives raise or lower the signal. Summed up: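 H295R cells exposed 48 h to chemicals at 0.001 - 100 uM final (nine points, triplicate); estradiol in conditioned medium measured by HTRF immunoassay, fitted bidirectionally versus DMSO. Viability by CellTiter-Glo on same plates.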

Assay [15] in a line: CCTE_Deisenroth_H295R-HTRF_384WELL_TESTOSTERONE: CCTE's H295R-HTRF Assay Evaluation of Testosterone Concentration, Deisenroth Lab (AID 2284373). The conditions noted are these: actives raise or lower the signal. Summed up: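 Secreted testosterone was quantified by HTRF immunoassay of medium from human adrenocortical H295R cells after 48 h chemical exposure at 0.001–100 uM final. Gain or loss was fitted against DMSO. ATP-based viability was read on matched wells, five experimental replicates.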
For orientation: Time-resolved FRET reads energy transfer from a long-lived donor to a nearby acceptor.

The nature of assay [16]: CCTE_Deisenroth_H295R-HTRF_384WELL_CTOX: Cytotoxicity Assessment in CCTE's H295R-HTRF Assay, Deisenroth Lab (AID 2284380; active means hit-call score of the fitted dose curve at least 0.9, where 1 is the maximum). Summed up:
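H295R adrenocortical carcinoma cells plated 24 h, then exposed 48 h to nine-point series 0.001–100 uM final, triplicate, n=5. ATP measured by CellTiter-Glo 2.0 luminescence on same plates after medium collection; loss versus DMSO.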

For the compound `CCCCCCCCCCCCCC(=O)O`, the AC50 in assay [1] was 100 µM (active); in assay [4] it was 1.93 µM (active). The outcome in [2] and in assay [3] was inactive.
Take `O=C1c2ccccc2C(=O)N1SC1CCCCC1`: the AC50 in assay [5] was 29.4 µM (active).
In the case of `CCn1c2ccccc2c2cc(N)ccc21`, the compound was classed as inactive in [6].
Consider `CCCCCCCCCCCCCCCC(=O)OC[C@H](O)[C@H]1OC(=O)C(O)=C1O`, for which the AC50 in assay [1] is 25.6 µM (active). Besides, the call in assay [2] and in assay [3] was inactive.
Consider `O=c1cc(-c2ccccc2)oc2cc(O)cc(O)c12`, for which the AC50 in [4] was 0.06 µM (active).
As to `O=C(Oc1ccccc1)c1ccc(O)cc1`, the AC50 was 12.6 µM (active) in [5] and 0.326 µM (active) in [4].
In the case of `N#Cc1ccc(CC(=NNC(=O)Nc2ccc(OC(F)(F)F)cc2)c2cccc(C(F)(F)F)c2)cc1`, the compound was called inactive in assay [7], in [8], in [9], in assay [10], in [11] and in assay [12].
Take `O=C1OC2(c3cc(Br)c(O)c(Br)c3Oc3c2cc(Br)c(O)c3Br)c2c(Cl)c(Cl)c(Cl)c(Cl)c21`: in [1], the concentration at half-maximal activity (AC50) is 23.7 µM (active).
For `CC(C)=CCC[C@](C)(O)[C@@H]1CC=C(C)CC1`, the call in assay [2] and in assay [3] was inactive. In assay [5], the AC50 is 19.2 µM (active).
As to `BrC1CCC(Br)C(Br)CCC(Br)C(Br)CCC1Br` (stereo not drawn), the outcome in assay [2] and in assay [3] was inactive.
In the case of `CCN(CC)c1ccc2c(-c3ccccc3C(=O)O)c3ccc(=[N+](CC)CC)cc-3oc2c1`, in [2], the call was inactive. Further, the AC50 in [3] is 22.1 µM (active).
As to `O=Nc1ccc(Nc2ccccc2)cc1`, the AC50 is 50 µM (active) in assay [2], 75.4 µM (active) in [3], 15.9 µM (active) in [5] and 7.46 µM (active) in assay [4].
With `CCCCCCCCCCCCCCCC(=O)O`, the AC50 in assay [1] is 80.9 µM (active).
For the compound `CN(C)C(=N)N=C(N)N`, the result in assay [7], in [8], in [9], in assay [10], in [11] and in assay [13] was inactive.
With `CC(C)c1ccc(C(C)C)cc1`, the outcome in assay [6] was inactive.
Turning to `C#C[C@]1(O)CC[C@H]2[C@@H]3CCC4=Cc5oncc5C[C@]4(C)[C@H]3CC[C@@]21C`, the AC50 in [14] is 38.2 µM (active); in assay [15] it was 0.362 µM (active). In assay [16], the compound was called inactive.
Consider `CC1CC(OC(=O)c2ccccc2O)CC(C)(C)C1` (stereo not drawn), for which the result in assay [2] and in assay [3] was inactive.
Regarding `c1ccc(CCCc2ccccn2)cc1`, the AC50 in [5] is 22.2 µM (active).
On to `CCN(CC)c1ccc(C(=C2C=CC(=[N+](CC)CC)C=C2)c2ccc(S(=O)(=O)O)cc2S(=O)(=O)[O-])cc1`, for which the AC50 in assay [2] is 13 µM (active); in [3], 3.22 µM (active).
Consider `O=C(O)c1cn(C2CC2)c2cc(N3CCNCC3)c(F)cc2c1=O`, for which the outcome in [6] was inactive.
With `CSc1nc(NC2CC2)nc(NC(C)(C)C)n1`, the AC50 in [4] was 10.8 µM (active).
`O=C1CCCCCCCCCCCCCCO1`: the compound was classed as inactive in [6].
The same measure, in the same setting: the result for `O=[N+]([O-])c1cc(C(F)(F)F)ccc1Cl` reads “inactive”.
For the compound `CCCCCCCCC=O`, the outcome in assay [6] was inactive.
On to `CCCCCCCCCCCCCOS(=O)(=O)O`, for which the AC50 in assay [1] is 34.2 µM (active); in assay [2], 43.2 µM (active); in assay [3] it was 81.8 µM (active); in assay [5], 31 µM (active); in assay [4], 1.6 µM (active).
On to `CCCCC(CC)COCCC#N` (stereo not drawn), for which the outcome in assay [6] was inactive.
Consider `CCCCCCCCCC=O`, for which, in assay [6], the outcome was inactive. The AC50 in [4] is 9.95 µM (active).
Consider `Cc1ccc(S)cc1`, for which the AC50 in assay [5] is 1.59 µM (active).
As to `CCCCCC(CO)CCC` (stereo not drawn), the compound was classed as inactive in assay [2] and in assay [3].
Turning to `CC(C)=CCCC(C)=CCCC(C)=CCO`, in [4], the half-maximal activity concentration (AC50) is 19.9 µM (active).

One may read the AC50 as the midpoint of the concentration-response curve, whichever way the signal moves.
